Sampled rows, rich in hits. Any-hit rate of the full collection: about 7.4%.
SMN2 splice enh = enhancers of SMN2 splice variant expression; HEK293 SMN2-luciferase splicing reporter, luminescence, 30-36 h; Potency, µM (titrated, usually from 46.1 µM), without a hit: at the top dose activity change, positive = activation, most hits filed as activators; actives 2.8% (n = 210,000); AID 1458; further: % of control where 0% means no effect; nearly all actives have a fitted effect of over 55% in size
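HEK293 cells carry an SMN2 […]–luciferase reporter in which exon 7 inclusion puts luciferase in frame. Cells were plated 10-12 h before compound addition, then incubated 30-36 h at 37C. ONE-Glo luminescence was read; sodium butyrate at 4.5 mM final served as control.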
FLuc modulator = firefly luciferase modulation, counter-screen for miR-21 project; P08659; purified FLuc, Km substrates, luminescence inhibition; Potency, µM (series often up to 57.5 µM), without a hit: at the top dose activity change, negative = inhibition, hits mostly inhibitors; actives 6.9% (n = 360,000); AID 588342;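 further: plate controls were vehicle for no effect and reference inhibitor for full effect; nearly all actives have a fitted effect of over 55% in size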
Target sequence (P08659 whole entry, looked up): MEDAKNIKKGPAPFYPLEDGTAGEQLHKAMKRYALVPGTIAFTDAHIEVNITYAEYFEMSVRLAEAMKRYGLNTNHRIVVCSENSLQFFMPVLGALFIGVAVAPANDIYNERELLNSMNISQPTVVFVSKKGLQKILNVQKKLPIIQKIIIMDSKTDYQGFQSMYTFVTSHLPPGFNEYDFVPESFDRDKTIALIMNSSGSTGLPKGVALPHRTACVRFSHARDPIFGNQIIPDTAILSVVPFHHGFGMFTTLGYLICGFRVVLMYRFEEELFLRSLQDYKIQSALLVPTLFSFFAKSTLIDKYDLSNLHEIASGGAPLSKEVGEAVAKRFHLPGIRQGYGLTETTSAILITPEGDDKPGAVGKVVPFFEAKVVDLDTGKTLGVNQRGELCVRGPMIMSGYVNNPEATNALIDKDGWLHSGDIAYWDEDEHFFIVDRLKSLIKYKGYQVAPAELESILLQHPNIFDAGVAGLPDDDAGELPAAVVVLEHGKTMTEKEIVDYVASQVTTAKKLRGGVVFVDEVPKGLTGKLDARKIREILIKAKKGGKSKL
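Purified P. pyralis luciferase, 10 nM final, with Km-level 10 uM D-luciferin and 10 uM ATP in 50 mM Tris acetate pH 7.5, 10 mM Mg acetate, 0.01% Tween-20, 0.05% BSA; 6-point qHTS titration about 60 µM downward; luminescence read.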
Rab9 promoter act = activators of Rab9 promoter. AID 485297. actives 2.8% (n = 320,000). Potency, µM (doses to about 9.22 µM), for inactives: at the highest dose activation, negative = inhibition, hits mostly activators. Huh7 Rab9 promoter-luciferase reporter, luminescence, 24 h; further: % of control where 0% means no effect; nearly all actives have a fitted effect of over 60% in size
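Huh7 reporter line, Rab9 promoter upstream of luciferase. Compound exposure 24 h at 37 °C in reduced-serum medium with 10% FBS. Read-out: luminescence.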
NPC1 promoter act = NPC1 promoter activation; Huh7 NPC1 promoter luciferase reporter, 24 h; Potency, µM (doses to about 9.22 µM), for the others: top-dose activation, usual class: activators; actives 2.4% (n = 320,000); further: % of control where 0% means no effect; nearly all actives have a fitted effect of over 60% in size
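Luciferase expression driven by the NPC1 promoter was measured in stably transfected Huh7 cells after a 24 h compound incubation, using a luciferase reagent and a luminescence read.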
ELG1 genotox = genotoxicity induction in ELG1-luciferase HEK293T cells. HEK293T ELG1-luciferase reporter, luminescence, 16 h. actives 1.3% (n = 330,000). Potency, µM (highest dose often 46 µM), for inactives: at the top dose activity change, positive = activation, most hits filed as activators; further: % of control where 0% means no effect; nearly all actives have a fitted effect of over 60% in size
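Screening used a luciferase reporter fused to human ELG1 in HEK293T cells. Luminescence was read on a CCD plate imager after 16 hr exposure and 30 min ONE-Glo incubation.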
p53 reactivation = re-activators of mutant p53; H1299 p53-A138V BP100-luciferase reporter, luminescence, 24 h; Potency, µM (top dose mostly 92.2 µM), for inactives: top-dose activity change, positive = activation, usual class: activators; AID 504706; actives 0.063% (n = 320,000); further: % of control where 0% means no effect; nearly all actives have a fitted effect of over 45% in size
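H1299 (p53-null), stable ts p53-A138V + BP100-Luc; 1000 cells/well, Opti-MEM/10% FBS; cpd 4 pt, 1:5; 24 h, 37 deg C, 5% CO2; detection reagent 10 min RT; luminescence.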
Active calls of the source: *; ? = inconclusive; nt = no result shown; [ ] = dose if it differs, or a comment. The call rests on the fitted dose curve; in most records, active means well fitted curve in the direction sought with a large enough effect; inconclusive means small, poorly fitted or top-dose-only effect, or another doubt; inactive means no such curve, though single readings can be large; an effect the other way counts as inactive or inconclusive. Potency means the concentration at half of the fitted maximal effect.

SMILES | SMN2 splice enh | FLuc modulator | Rab9 promoter act | NPC1 promoter act | ELG1 genotox | p53 reactivation
O=C(Nc1ccc(NC(=O)c2ccccn2)cc1)C(=O)Nc1ccc2c(c1)OCCO2 | ? | 0.4% | 14.5% | 11.5% | 10.3% | -8.1%
CCN(Cc1cccs1)C(=O)CN1C(=O)NC2(CCCc3ccccc32)C1=O (stereo not given) | nt | 0.0% | -0.2% | -0.8% | 0.8% | 3.6%
COC(=O)c1ccc(NC(=O)CN2C(=O)CC(c3ccccc3)Sc3ccccc32)cc1 (stereo not given) | -2.0% | ? | nt | nt | nt | nt
N#Cc1ccc(Nc2nn3c(=O)c4ccccc4nc3s2)cc1 | nt | -12.7% | nt | nt | nt | nt
NC(=O)Cn1cc(C(=O)COc2ccccc2)c2ccccc21 | 1.3% | ? | -2.6% | 0.5% | -1.2% | 8.6%
Cc1ccc(-c2csc(NC(=O)c3ccc(Br)cc3)c2C(=O)O)cc1 | nt | 12µM* | 3.55µM* | 2.51µM* | 1.9% | ?
Cc1ccc2c(Cl)c(C(=O)Nc3ccc4c(c3)OCO4)sc2c1 | ? | -27.6% | 2µM* | ? | 18.1% | 29.9%
COc1ccc(OC)c(NC(=O)c2cn(CC(C)C)c(=O)c3cc(OC)c(OC)cc23)c1 | -4.6% | -0.1% | nt | nt | nt | nt
Cc1cccc(N2CCN(C(=O)c3ccc(NC(=O)c4nsc5ccccc45)cc3)CC2C)c1 (stereo not given) | nt | 4.78µM* | nt | nt | nt | nt
NNC(=O)CCc1ccc2ccc3ccccc3c2c1 | -13.8%[9.22 µM] | nt | nt | nt | nt | nt
CNS(=O)(=O)c1cccc(C(=O)OCC(=O)Nc2ccc(-c3nc4ccc(C)cc4s3)cc2)c1 | 1.12µM* | 4.78µM* | ? | 0.501µM* | 0.731µM* | 11.3%
COc1cccc2c1OCC/C2=N\NC(=O)COc1ccccc1C | 16.6% | 6.75µM* | 1.4% | 8.6% | 9.0% | ?
COc1ccc(NC(=O)c2cnc3sccn3c2=O)cc1 | 14.1µM* | ? | 2.51µM* | ? | 4.11µM* | ?
COc1ccc(Cc2nc3c4cnn(-c5ccccc5Br)c4ncn3n2)cc1 | 6.1% | -4.3% | nt | nt | nt | nt
O=C(c1cc(-c2ccccc2O)on1)N1CCCCC1 | 20µM* | 8.49µM* | nt | nt | nt | nt
COC(=O)c1ccc(COc2ccc(C(C)(C)C)cc2)o1 | nt | 16.9µM* | 0.355µM* | 0.708µM* | ? | 6.3%
Cc1ccc(NC(=O)C(=O)c2cn(CC(=O)N3CCCCC3)c3ccccc23)cc1 | 4.4% | 9.53µM* | -2.3% | 1.2% | -1.4% | 23.0%
CCOC(=O)c1c(C)[nH]c(C(=O)COC(=O)c2[nH]c(C)c(C(C)=O)c2C)c1C | -4.6% | -1.8% | -16.1% | -7.0% | 6.9% | -4.5%
CCn1nnc2cc(C(=O)Nc3ccc(C)c(Cl)c3)ccc21 | nt | 4.4% | nt | nt | nt | nt
CCN(CC)C(=O)COc1ccc(-c2ccccc2)cc1 | 8.1% | 13.5µM* | ? | ? | ? | ?
COC(=O)c1ccc(NC(=O)c2ccc[n+]([O-])c2)cc1 | nt | 0.9% | -1.6% | -5.0% | 0.8% | 4.3%
CCOC(=O)Cc1csc(SCC(=O)NC2CCC(C)CC2)n1 (stereo not given) | nt | -4.7% | 0.5% | -1.1% | 0.4% | 0.1%
O=C(OCC(=O)N1CCN(C(=O)c2ccco2)CC1)c1ccccc1C(=O)c1ccc(Cl)cc1 | 1.3% | 7.0% | 6.4% | -3.4% | 0.7% | 2.6%
COc1cccc(-c2csc(NC(C)=O)n2)c1 | 28.2µM* | 15.1µM* | 3.98µM* | 3.98µM* | 10.3µM* | 8.2%
CCCCCc1nn2cc(-c3ccccc3)nc2s1 | 7.08µM* | 0.426µM* | nt | nt | nt | nt
SMILES | SMN2 splice enh | FLuc modulator | Rab9 promoter act | NPC1 promoter act | ELG1 genotox | p53 reactivation
O=C(CN1C(=O)S/C(=C\c2cccs2)C1=O)Nc1ccc(C(=O)O)c(O)c1 | nt | 23.9µM* | 8.3% | 1.3% | -1.3% | 3.4%
COCCN=C1NN=C(c2cc(C)n(CC3CCCO3)c2C)CS1 (stereo not given) | -16.1% | ? | ? | 28.1% | 11.9% | -0.6%
CCOc1ccc(C(=O)COC(=O)CNC(=O)C2CCCCC2)cc1 | nt | 9.53µM* | -5.3% | -1.7% | 2.4% | 8.1%
O=C1c2ccccc2C(=O)c2c(Nc3cc4c5c(ccc6c7ccc8c9c(cc(Nc%10cccc%11c%10C(=O)c%10ccccc%10C%11=O)c(c3c56)c97)-c3ccccc3C8=O)C(=O)c3ccccc3-4)cccc21 | 12.7%[9.22 µM] | nt | nt | nt | nt | nt
CCc1ccc(OC(=O)Nc2ccccc2)cc1 | nt | 9.53µM* | ? | -2.4% | 9.3% | nt
COC(=O)C1CCN(C(=O)COC(=O)c2cc(-c3ccccc3)nc3ccc(OC)cc23)CC1 | nt | ? | -4.9% | -2.8% | -6.0% | 3.0%
COc1ccc(C(=O)O/N=C(\N)c2ccc(Br)cc2)cc1 | nt | 3.01µM* | ? | ? | 15.9% | ?
Cc1c(NC(=O)c2ccc(C(C)(C)C)cc2)cccc1[N+](=O)[O-] | 15.8µM* | 13.5µM* | ? | ? | 10.1% | ?
Clc1ccc(-n2ncc3c(NC4CCCC4)ncnc32)cc1 | nt | 0.849µM* | nt | nt | nt | nt
N/C(=N\OC(=O)c1ccco1)c1ccc(Br)cc1 | 19.8% | 6.75µM* | ? | ? | ? | ?
Cc1ccccc1C1CCCN(Cc2nc(CC3CC3)no2)C1 (stereo not given) | nt | -2.8% | 0.2% | -3.9% | -1.8% | -4.8%
COc1cccc(CN(C)C(=O)c2ccc3c(=O)n4c(nc3c2)CCC4)c1 | nt | 1.8% | 2.9% | 2.5% | 8.0% | -4.1%
CN(Cc1nccn1C)C(=O)c1ccc2nc(Cc3ccccc3F)oc2c1 | nt | 13.5µM* | ? | 14.6% | ? | 16.3%
Cc1ccc(CNC(=O)CN2C(=O)COc3ccccc32)cc1 | nt | 3.2% | nt | nt | nt | nt
Cc1sc2nc3ccc(N4CCCCC4)nn3c(=O)c2c1C | -16.6% | 8.49µM* | ? | ? | -1.5% | ?
Cc1ccccc1C(=O)Nc1ccc(Br)c(C)n1 | 79.8% | 23.9µM* | ? | ? | 11.6µM* | ?
COc1cccc(/C=N/NC(=O)C(C)n2nc(C)c([N+](=O)[O-])c2C)c1O (stereo not given) | ? | 7.57µM* | -30.1% | -12.6% | ? | ?
COc1ccc(CNC(=O)COC(=O)c2ccc3c(c2)OCCO3)cc1 | 6.6% | -0.5% | -10.0% | 5.7% | 3.1% | 8.6%
N/C(=N\OC(=O)c1ccc(F)cc1)c1cccc([N+](=O)[O-])c1 | nt | 0.239µM* | ? | ? | ? | -0.9%
Cc1sc(N)nc1-c1ccc(Oc2ccccc2)cc1 | nt | 23.9µM* | 29.1% | 17.8% | ? | nt
COc1ccc(C2Nc3cccc4cccc(c34)N2)cc1Br | nt | ? | -0.5% | -1.5% | -3.1% | 2.8%
CCCCN1C(=O)C2(OCCCO2)c2cccc(C)c21 | nt | 4.6% | 0.6% | -4.0% | -0.1% | nt
Cc1nn(CC(=O)Nc2ccccc2F)c(=O)c2c(C)n(-c3ccc(Cl)cc3)nc12 | nt | -8.7% | nt | nt | nt | nt
CCNC(=S)Nc1ccc(NC(=O)c2ccccc2O)cc1 | nt | 12µM* | -1.0% | 14.7% | 0.2% | -2.1%
CC(=O)Nc1ccc(C(=O)NC2CCCC2)cc1 | 1.4% | -0.5% | 2.0% | -2.7% | 0.3% | -3.8%
N#C/C(=N\Nc1ccc(S(=O)(=O)N2CCCCC2)cc1)C(N)=S | -45.1% | -15.1% | 0.2% | 0.0% | -12.1% | 4.9%
